Consider 19 compounds from PubChem BioAssay (NCATS).

Values joined by “and” are separate entries in the source; they are usually repeats but may differ in a detail not shown here. Identical values can stand only once. Inconclusive results are not listed. Some compounds were tested as several samples or in several runs, with calls that do not always agree. Active and inactive are the calls of the source. Unless noted, the call rests on the fitted dose curve; in most records, active means well fitted curve in the direction sought with a large enough effect; inconclusive means small, poorly fitted or top-dose-only effect, or another doubt; inactive means no such curve, though single readings can be large; an effect the other way counts as inactive or inconclusive.

Experiment [1] can be described thus: qHTS assay for small molecule antagonists of retinoid X receptor alpha signaling (AID 588546; active means well fitted inhibition curve with a large enough effect in the signal ratio, with a control signal flat, not every such curve was filed as active; the % refers to the signal ratio;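 further: cells stimulated with 9-cis-retinoic acid as agonist; on the % scale 0 is the no-effect control and ±100 the full control effect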). As to conditions: HEK293T RXRa-UAS-bla, beta-lactamase ratio, antagonist mode; measured here: W530 green channel, cytotoxicity proxy. In outline: (§1)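 Beta-lactamase reporter inhibition, read as CCF4 fluorescence ratio (ex 405, em 460/530 nm) after 2 h at RT. HEK293T UAS-bla cells, 2500/well, were stimulated with 9-cis-RA at 500 or 100 nM final alongside test compound for 18 h at 37 C.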
Background: qHTS replaces the single test concentration by a dilution series.

In experiment [2] the target is Retinoic acid receptor RXR-alpha (Homo sapiens) (UniProt P19793). The experiment is described as above. As to conditions: HEK293T RXRa-UAS-bla, beta-lactamase ratio, antagonist mode. In outline:
as §1

Experiment [3] addresses Voltage-gated inwardly rectifying potassium channel KCNH2 (Homo sapiens) (UniProt Q12809). In words: qHTS Assay for Small Molecule Inhibitors of the Human hERG Channel Activity (AID 588834).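 Further: lower thallium flux fluorescence means stronger hERG block; nearly all actives have a fitted effect of over 50% in size.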 Further: potency means the concentration at half of the fitted maximal effect. In outline:
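U2OS cells transduced with hERG via BacMam (MOI ~100), plated 2000/well, loaded with FluxOR thallium dye, compound ~10 min, then stimulation buffer; fluorescence decrease read kinetically; AC50 from Hill fits.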

The target in experiment [4] is Luciferin 4-monooxygenase (Photinus pyralis) (UniProt P08659). Description: Biochemical firefly luciferase enzyme assay for NPC (AID 624030). Further: nearly all actives have a fitted effect of over 70% in size. Further: potency means the concentration at half of the fitted maximal effect. In short, it runs like this: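 Purified P. pyralis luciferase at 10 nM in 50 mM Tris Acetate (final), luminescence read within 5 minutes of enzyme addition to compounds. Activity normalised to PTC124 versus DMSO; concentration-response curves classed by r2, magnitude and activity.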

The nature of experiment [5]: S16 Schwann cell PMP22 intronic element firefly luciferase assay (AID 624032).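 Further: plate controls were DMSO for no effect and PTC124 positive control mean for full effect; nearly all actives have a fitted effect of over 30% in size.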 In outline:
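Rat S16 Schwann cells stably carrying firefly luciferase driven by a PMP22 intronic element, in 10% FBS, treated 24 h at 37 C. ONE-Glo luminescence normalized to PTC124 control and DMSO (0%); curves classed by r2, magnitude and activity.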

Experiment [6] can be described thus: qHTS assay for small molecule agonists of the antioxidant response element (ARE) signaling pathway (AID 651741; active means well fitted activation curve with a large enough effect in the signal ratio; the % refers to the signal ratio; further: potency means the concentration at half of the fitted maximal effect; on activation: % of control where 0% means no effect). In outline: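 CellSensor ARE-bla HepG2 cells (2,000/well) carrying ARE-driven beta-lactamase, exposed 16 h at 37 C. LiveBLAzer B/G FRET substrate added for 2 h at room temperature; fluorescence intensity read.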
A short description of experiment [7]: qHTS assay for small molecule activators of the p53 signaling pathway (AID 651743; active means well fitted activation curve with a large enough effect in the signal ratio, not every such curve was filed as active; the % refers to the signal ratio; further: % of control where 0% means no effect). The conditions noted are these: HCT-116 p53RE-bla, beta-lactamase FRET ratio, 16 h; activation: stronger effect = higher value. In outline:
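p53RE-bla HCT-116 cells carrying a beta-lactamase reporter under p53 response elements were exposed to compounds for 16 hours at 37 C. Reporter activity read as fluorescence after 2 hours at room temperature with LiveBLAzer B/G FRET substrate.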

The nature of experiment [8]: qHTS assay for small molecule disruptors of the mitochondrial membrane potential - 1 hr assay (AID 651754; calls by dose curve; further: nearly all actives have a fitted effect of over 35% in size; further: potency means the concentration at half of the fitted maximal effect). In outline:
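HepG2, 2,000 cells/well, overnight attachment; cpd or DMSO 1 hr, 37C/5% CO2; Mito-MPS dye 30 min, 37C; fluorescence monomer (490/535) and aggregate (540/590).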

The nature of experiment [9]: qHTS assay for small molecule disruptors of the mitochondrial membrane potential - 5 hr assay (AID 651755; calls by dose curve; further: nearly all actives have a fitted effect of over 40% in size; further: potency means the concentration at half of the fitted maximal effect). In short, it runs like this: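 HepG2 cells (2,000/well), attached overnight, exposed to compound 5 hr at 37C, then Mito-MPS dye 30 min. Fluorescence read for monomers (490/535 nm) and aggregates (540/590 nm).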
Experiment [10] can be described thus: S16 Schwann cell viability assay (CellTiter-Glo assay) (AID 624031).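 Further: native untransfected S16 rat Schwann cells; cellular ATP luminescence as a viability measure; plate controls were DMSO-treated cells for no effect and cell-free wells for full effect; nearly all actives have a fitted effect of over 70% in size.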 In short, it runs like this: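 Cells were seeded at 500-750 per well in phenol red-free DMEM with 10% FBS and left overnight. Compounds or DMSO were pinned in, incubation ran 24 h at 37 °C/5% CO2, then CellTiter-Glo reagent was added and luminescence measured.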
Experiment [11] is described as follows: S16 Schwann cell PMP22 intronic element beta-lactamase assay (AID 624044; calls by dose curve;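 further: 0% = DMSO and -100% = potassium clavulanate positive control; nearly all actives have a fitted effect of over 15% in size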). As to conditions: S16 rat Schwann cells, PMP22 element beta-lactamase FRET, 24 h; ratio activity, negative = inhibition: at 38.3 µM (top of the series) unless noted. In short, it runs like this: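 Rat S16 Schwann cells with beta-Lac driven by a PMP22 intronic element, compound-treated 24 h at 37 °C. LiveBLAzer FRET B/G read: 460 nm normalized to potassium clavulanate vs DMSO; 535 nm FRET as viability; concentration-effect curves classified.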

The target in experiment [12] is Tumor necrosis factor (Homo sapiens) (UniProt P01375). In words: qHTS assay to identify small molecules that stimulate Tumor Necrosis Factor-alpha (TNF-alpha) secretion (AID 651757; active means well fitted curve in the direction sought with a large enough effect in the signal ratio; the % refers to the signal ratio; further: 0% is about no effect). In outline: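 Read-out is HTRF, a TR-FRET sandwich of cryptate- and XL665-labeled anti-TNF-alpha antibodies detecting cytokine secreted by THP-1 cells. Cells had been incubated with test compounds at 37 C for 17 hrs beforehand.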

A short description of experiment [13]: qHTS assay to identify small molecules that stimulate interleukin-8 (IL-8) secretion (AID 651758; active means well fitted activation curve with a large enough effect in the signal ratio; the % refers to the signal ratio; further: 0% is about no effect). In outline: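 THP-1 cells (2000/well) exposed to compound 16 h at 37 C; secreted IL-8 then detected by HTRF with cryptate- and XL665-labelled anti-IL-8 antibody pair after 1-3 h at room temperature.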

Sequence of Tumor necrosis factor (Homo sapiens) (P01375 whole entry, looked up): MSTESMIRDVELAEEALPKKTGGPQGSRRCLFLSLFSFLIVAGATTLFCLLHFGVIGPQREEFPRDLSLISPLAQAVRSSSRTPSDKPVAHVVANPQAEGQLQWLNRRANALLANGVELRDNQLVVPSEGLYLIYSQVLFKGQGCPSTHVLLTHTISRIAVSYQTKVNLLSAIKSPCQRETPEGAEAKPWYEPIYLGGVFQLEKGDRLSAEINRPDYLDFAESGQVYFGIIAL
Sequence of Retinoic acid receptor RXR-alpha (Homo sapiens) (P19793 whole entry, looked up): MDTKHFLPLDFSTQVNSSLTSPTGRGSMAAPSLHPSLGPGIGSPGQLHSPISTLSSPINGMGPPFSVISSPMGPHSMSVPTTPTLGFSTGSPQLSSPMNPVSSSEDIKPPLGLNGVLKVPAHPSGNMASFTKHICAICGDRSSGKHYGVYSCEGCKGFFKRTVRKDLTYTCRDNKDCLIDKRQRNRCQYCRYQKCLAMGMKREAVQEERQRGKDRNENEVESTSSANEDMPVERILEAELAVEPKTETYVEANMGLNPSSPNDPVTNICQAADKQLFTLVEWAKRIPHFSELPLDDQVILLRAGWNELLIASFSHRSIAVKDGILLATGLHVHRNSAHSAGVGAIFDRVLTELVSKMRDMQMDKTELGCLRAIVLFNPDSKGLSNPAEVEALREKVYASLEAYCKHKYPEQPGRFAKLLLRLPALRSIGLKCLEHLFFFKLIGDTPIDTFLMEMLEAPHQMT
Sequence of Voltage-gated inwardly rectifying potassium channel KCNH2 (Homo sapiens) (Q12809 whole entry, looked up): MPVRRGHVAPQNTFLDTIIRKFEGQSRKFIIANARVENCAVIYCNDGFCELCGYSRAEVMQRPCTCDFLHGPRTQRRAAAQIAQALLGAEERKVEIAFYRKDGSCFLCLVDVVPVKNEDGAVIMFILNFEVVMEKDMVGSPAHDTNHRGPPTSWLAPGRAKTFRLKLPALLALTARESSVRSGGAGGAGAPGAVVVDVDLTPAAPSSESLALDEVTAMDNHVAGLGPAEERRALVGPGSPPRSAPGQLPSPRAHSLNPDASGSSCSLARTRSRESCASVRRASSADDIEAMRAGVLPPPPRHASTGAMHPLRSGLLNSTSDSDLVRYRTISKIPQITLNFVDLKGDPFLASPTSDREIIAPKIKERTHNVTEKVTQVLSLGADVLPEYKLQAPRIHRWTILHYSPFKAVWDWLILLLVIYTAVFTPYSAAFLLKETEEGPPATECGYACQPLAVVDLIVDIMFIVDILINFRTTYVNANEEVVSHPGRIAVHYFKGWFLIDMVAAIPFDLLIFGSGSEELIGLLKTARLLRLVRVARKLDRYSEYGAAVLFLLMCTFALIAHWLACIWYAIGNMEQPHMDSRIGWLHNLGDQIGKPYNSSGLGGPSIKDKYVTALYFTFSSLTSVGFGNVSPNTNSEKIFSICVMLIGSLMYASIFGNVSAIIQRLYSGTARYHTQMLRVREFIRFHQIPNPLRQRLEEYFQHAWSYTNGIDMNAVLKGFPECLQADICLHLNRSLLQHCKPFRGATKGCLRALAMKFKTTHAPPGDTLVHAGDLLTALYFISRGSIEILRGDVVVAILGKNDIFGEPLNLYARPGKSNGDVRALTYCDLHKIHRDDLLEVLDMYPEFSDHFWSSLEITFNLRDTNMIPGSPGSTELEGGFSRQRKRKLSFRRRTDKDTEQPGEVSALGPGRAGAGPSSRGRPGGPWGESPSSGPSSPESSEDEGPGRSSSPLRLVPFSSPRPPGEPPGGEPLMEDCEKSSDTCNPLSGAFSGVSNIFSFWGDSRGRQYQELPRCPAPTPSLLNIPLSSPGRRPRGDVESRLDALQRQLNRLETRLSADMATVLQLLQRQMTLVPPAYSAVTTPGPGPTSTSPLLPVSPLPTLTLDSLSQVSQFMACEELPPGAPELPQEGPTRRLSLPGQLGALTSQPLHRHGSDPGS
Sequence of Luciferin 4-monooxygenase (Photinus pyralis) (P08659 whole entry, looked up): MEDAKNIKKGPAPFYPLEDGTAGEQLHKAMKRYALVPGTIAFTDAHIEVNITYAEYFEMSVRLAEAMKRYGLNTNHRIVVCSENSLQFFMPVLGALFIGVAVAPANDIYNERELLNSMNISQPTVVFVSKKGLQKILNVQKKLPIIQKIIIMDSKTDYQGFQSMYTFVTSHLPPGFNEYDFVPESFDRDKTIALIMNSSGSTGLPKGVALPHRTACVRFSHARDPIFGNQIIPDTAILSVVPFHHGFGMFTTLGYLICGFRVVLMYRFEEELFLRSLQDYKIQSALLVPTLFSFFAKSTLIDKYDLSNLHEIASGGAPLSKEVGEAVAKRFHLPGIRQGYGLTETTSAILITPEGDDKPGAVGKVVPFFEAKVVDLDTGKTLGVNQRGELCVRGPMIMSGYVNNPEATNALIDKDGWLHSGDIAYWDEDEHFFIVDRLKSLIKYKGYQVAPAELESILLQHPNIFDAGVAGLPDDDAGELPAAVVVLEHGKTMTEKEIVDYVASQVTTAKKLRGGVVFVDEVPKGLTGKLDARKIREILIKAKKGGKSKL

On to `Nc1ccc(N=Nc2ccccc2)c(N)n1`, for which the results for the max response in experiment [1] and in [2] were -12.2% and -21% (inactive), respectively. The Potency result in [3] and in experiment [5] was “inactive” each time. Besides, the Potency in experiment [4] is 10.2 µM (active); in experiment [6] it was 19.3 µM (active) and 37.6 µM (active); in experiment [8] it was 18.8 µM (active); in experiment [9] it was 16.8 µM (active). For the same compound, the activation in experiment [7] is 2.09% (inactive) and 13.7% (inactive).
In the case of `CO[C@@]1(NC(=O)C2SC(=C(C(N)=O)C(=O)O)S2)C(=O)N2C(C(=O)O)=C(CSc3nnnn3C)CS[C@@H]21` (stereo not given in full), the Potency in experiment [3] is 7.08 µM (active).
`C=C(C)C1CC=C(C)CC1` (stereo not given): the max response was 0.388% and 6.57% in [1]; 2.38% (inactive) and 15.2% (inactive) in experiment [2]. Besides, the Potency entry in experiment [10] and in [5] was “inactive” each time. In addition, the ratio activity, negative = inhibition in experiment [11] is -0.885% (inactive). In addition, the Potency entry in experiment [6] is “inactive and 1.12 mM (active)”. Further, the activation in experiment [7] was -4.46% (inactive).
For `CC(C)O`, the results for the max response in experiment [1] and in experiment [2] were -15.1% and 36.2% (inactive), respectively. In addition, the Potency entry in experiment [3], in [4], in experiment [10], in experiment [5], in experiment [8] and in experiment [9] was “inactive” throughout. The Potency entry in experiment [12] and in experiment [13] was “inactive” throughout. For the same compound, in [11], the ratio activity, negative = inhibition is -7.58% (inactive).
For the compound `NC(=O)c1cc[n+](CC2=C(C(=O)O)N3C(=O)[C@@H](NC(=O)C(c4ccccc4)S(=O)(=O)[O-])[C@H]3SC2)cc1` (stereo not given in full), the Potency result in experiment [3] was “inactive”.
For the compound `NC[C@@H]1CC[C@@H](N)[C@@H](O[C@H]2[C@H](O)[C@@H](O[C@H]3O[C@H](CO)[C@@H](O)[C@H](N)[C@H]3O)[C@H](N)C[C@@H]2N)O1`, the Potency entry in [3] was “inactive”.
`NC(=O)OCC(O)COc1ccc(Cl)cc1` (stereo not given): the Potency entry in experiment [3] is “inactive”.
Still for that read-out and setting: then `CCCC(=O)Nc1c(I)cc(I)c(CC(CC)C(=O)O)c1I` (stereo not given), with “inactive”; and `O=C1NC(=O)[C@H]2[C@@H]1[C@@H]1C=C[C@H]2C1`, with “inactive”; and `CNC(C)CCC=C(C)C` (stereo not given), with 1.58 µM (active).
`ClC(Cl)Cl`: the max response in experiment [1] is -1.18%; in experiment [2], 6.91% (inactive). The Potency result in experiment [3], in [10], in experiment [5], in [6], in experiment [8] and in [9] was “inactive” in each case. Also, the Potency entry in [12] was “inactive”. In addition, in [11], the ratio activity, negative = inhibition is 4.84% (inactive). Also, the activation in experiment [7] is 0.456% (inactive).
Regarding `C[C@H](CCC(=O)O)[C@H]1CC[C@H]2[C@@H]3[C@H](O)C[C@@H]4C[C@H](O)CC[C@]4(C)[C@H]3C[C@H](O)[C@]12C`, the max response in [1] was 8.31%; in [2], -12.8% (inactive). In addition, the Potency entry in [3], in [6], in experiment [8], in experiment [9] and in experiment [12] was “inactive” throughout. Besides, the activation in experiment [7] was -1.29% (inactive).
As for `CN[C@@H]1[C@H](O[C@H]2[C@H](O[C@H]3[C@H](O)[C@@H](O)[C@H](N=C(N)N)[C@@H](O)[C@@H]3N=C(N)N)O[C@@H](C)[C@]2(O)CO)O[C@@H](CO)[C@H](O)[C@H]1O`, in [3], the Potency entry is “inactive”.
On the same count and under the same terms, to `CCC(Oc1ccccc1)C(=O)N[C@@H]1C(=O)N2[C@@H]1SC(C)(C)[C@@H]2C(=O)O` (stereo not given in full) belongs “inactive”; to `Nc1nc(/C(=C/CC(=O)O)C(=O)N[C@@H]2C(=O)N3C(C(=O)O)=CCS[C@H]23)cs1`, “inactive”; to `CC1(C)C(\C=C/C=C\C=C/C=C2/N(CCCCS(=O)(=O)O)c3ccc4ccccc4c3C2(C)C)=[N+](CCCCS(=O)(=O)[O-])c2ccc3ccccc3c21`, “inactive”.
Same read-out and setting: then `CC[C@@H](C(=O)[C@@H](C)[C@@H](O)[C@H](C)[C@@H]1O[C@@H]([C@@H](CC)C(=O)O)CC[C@@H]1C)[C@H]1O[C@]2(C=C[C@@H](O)[C@]3(CC[C@@](C)([C@H]4CC[C@](O)(CC)[C@H](C)O4)O3)O2)[C@H](C)C[C@@H]1C`, with “inactive”.
Same read-out and setting: to `O=C1c2c(O)cccc2[C@H]([C@@H]2O[C@H](CO)[C@@H](O)[C@H](O)[C@H]2O)c2cc(CO)cc(O)c21` belongs “inactive”.
Take `Cc1ccc(S(=O)(=O)O)cc1C`: the max response in [1] was -21.8%; in experiment [2] it was 10.6% (inactive). Besides, the Potency entry in experiment [3], in [4], in experiment [10], in experiment [5], in experiment [8] and in experiment [9] was “inactive” throughout. Moreover, the Potency result in [12] and in experiment [13] was “inactive” each time. In addition, the activation in experiment [7] was -1.09% (inactive).
